Compound activity from PubChem.
UDG counterscr: counter-screen for AID inhibitors: uracil-DNA glycosylase inhibition; FRET deamination/UDG coupled assay, UDG read, 4 h; Potency, µM (series often up to 115 µM), for the others: top-dose activity change, negative = inhibition, hits mostly inhibitors; 91,000 tested, 0.14% active; AID 1347430; also: nearly all actives have a fitted effect of over 65% in size
AID inh: activation induced cytidine deaminase inhibition; AID deamination FRET fluorescence, UDG-coupled, 4 h; 91,000 tested, 0.32% active; Potency, µM (titrated, usually from 115 µM), hits mostly inhibitors; AID 1347428; Q9GZX7; also: nearly all actives have a fitted effect of over 25% in size
Target sequence (Q9GZX7 whole entry, looked up): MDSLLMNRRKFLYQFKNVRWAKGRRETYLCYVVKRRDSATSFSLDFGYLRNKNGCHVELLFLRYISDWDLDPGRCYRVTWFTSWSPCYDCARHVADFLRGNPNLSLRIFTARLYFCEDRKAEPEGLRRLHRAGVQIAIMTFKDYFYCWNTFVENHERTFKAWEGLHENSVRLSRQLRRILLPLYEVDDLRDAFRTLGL
The depositor's hits bear a star; i = inactive; ? = inconclusive; ! = not active in a repeat; [ ] = remark or other dose. Sampled rows, rich in hits. Any-hit rate of the full collection: about 0.47%. Calls follow the shape of the dose curve; as a rule, active = well fitted curve in the direction sought with a large enough effect; inconclusive = small, poorly fitted or top-dose-only effect, or another doubt; inactive = no such curve, though single readings can be large; an effect the other way counts as inactive or inconclusive. % is scaled to controls: 0 for no effect and ±100 for the full control effect; potency is read from the fitted curve at half-maximal effect.

SMILES	UDG counterscr	AID inh
Cc1cccc(NC(=O)c2c(NC(=O)C(F)(F)F)sc3c2CCCCC3)c1	-9%	79µM*
Cc1nc2nc(SCC(=O)N(C)Cc3ccccc3)nn2c(C)c1Cc1ccccc1Cl	-15%	45µM*
Cc1cccc(N2CCN(C(=O)C(C)n3nc(C)n4c(cc5occc54)c3=O)CC2)c1C (stereo not given)	-18%	?
CCOc1ccccc1N1CC(c2nc3ccccc3n2CCCCOc2ccccc2)CC1=O (stereo not given)	-15%	i
CCN(CC)C(=O)c1sc2c(c1C)c(=O)n(-c1ccc(Cl)c(Cl)c1)c(=O)n2Cc1cc(=O)n2ccccc2n1	?	89µM*
CCOCCCn1c(=N)c(C(=O)NC(C)c2ccccc2)cc2c(=O)n3cccc(C)c3nc21 (stereo not given)	-21%	22µM*
CCOC(=O)c1c(C)oc2nc(C)nc(NCc3ccc(Cl)cc3)c12	8%	i
CCC(C(=O)NCc1cccc(Br)c1)n1nc(C)c2c(C)n(-c3ccccc3)nc2c1=O (stereo not given)	-19%	?
CCOc1ccc(-c2nn(-c3ccccc3)cc2C2NC(=O)NC(C)=C2C(=O)OC(C)C)cc1C (stereo not given)	?	45µM*!
NO	28µM*	40µM*
NCC(c1ccco1)N1CCCC1 (stereo not given)	-4%	i
CC(=O)N1CCc2c(sc3nc(SCC(C)C)n(-c4ccc(C)c(Cl)c4)c(=O)c23)C1	79µM*	25µM*
CS(=O)(=O)Cc1ccc(C(=O)Nc2ccc(F)cc2F)cc1	-5%	i
O=C(O)/C(=C\c1ccc(F)cc1)NC(=O)c1ccco1	4%	i
Cc1ccc(C(C)NC(=O)Nc2ccc(Cl)cc2F)c(C)c1 (stereo not given)	1%	14µM*
Brc1c(Br)c(Br)c2n[nH]nc2c1Br	7%	40µM*
CN(C)S(=O)(=O)c1cccc(NC(=O)c2ccccc2Oc2ccccc2)c1	-15%	i
CCOC(=O)C1=C(C)NC(=O)NC1c1cn(-c2ccccc2)nc1-c1ccc(OCC)cc1 (stereo not given)	-16%	?
CN(CCCNC(=O)c1ccncc1)CC(F)(F)F	-9%	i
COCCCNC(=O)c1oc2c(c1C)-c1nn(Cc3ccc(Cl)cc3)cc1CC2	-14%[57.5 µM]	i
CCOc1ccc(-c2nn(-c3ccccc3)cc2C2NC(=O)NC(C)=C2C(=O)OC(C)C)cc1 (stereo not given)	?	45µM*
O=C(O)CCOc1ccc(Cl)cc1	2%	i
Cn1c2ccccc2c2c(C(=O)N3CCN(c4cccc(C(F)(F)F)c4)CC3)cn(C3CCCCC3)c(=O)c21	-13%	?
CCN(Cc1cccs1)C(=O)c1cccs1	-9%	i
CCOc1ccc(C(=O)c2cn(CC(=O)Nc3ccc4c(c3)OCO4)c3ccc(OC)cc3c2=O)cc1	-16%	45µM*
SMILES	UDG counterscr	AID inh
CN(C)c1ccc(Nc2nc(-c3cc4ccccc4oc3=O)cs2)cc1	-16%	i
O=C(NCc1ccc(OC(F)(F)F)cc1)C1CCN(S(=O)(=O)/C=C/c2ccccc2)CC1	4%	i
COc1ccc2[nH]c(C)c(C(=O)CN3CCC(C)CC3)c2c1	0%	i
O=Cc1cc(Cc2ccccc2Cl)cc(Br)c1O	-14%	35µM*
COc1cccc(Cc2nc3ccccc3nc2SCC(=O)N2CCCCC2C)c1 (stereo not given)	-3%	?
COc1ccc(-c2noc(N3CCC(C(=O)N(C)c4cc(Cl)ccc4OC)CC3)n2)cc1	-14%	79µM*
N[n+]1cccc2ccccc21	1µM*	i
COc1ccccc1N1CCN(CCCNC(=O)c2cnn(-c3ccc(C)c(C)c3)c2C2CCN(C(=O)OC(C)(C)C)CC2)CC1	12%	50µM*
COc1cc(C(c2c(C)[nH][nH]c2=O)c2c(C)[nH][nH]c2=O)ccc1OC(=O)c1ccccc1OC	-14%	?
O=C(COc1c(Cl)cccc1Cl)Nc1cccc2cccnc12	8%	i
Brc1c(Br)c(Br)c2[nH]cnc2c1Br	-5%	i
COc1ccc(S(=O)(=O)N2CCn3cccc3C2c2ccccc2)cc1 (stereo not given)	?	i
O=C(Nc1cccc(S(=O)(=O)N2CCCC2)c1)C1CC(=O)N(C2CCCC2)C1 (stereo not given)	-2%	i
CCOc1ccc(OCc2nc3ccccc3[nH]2)cc1	-1%	i
CNC(=S)NNC(=O)c1cc(F)cc(F)c1	0%	i
Cc1ccc(N2CC(c3nc4ccccc4n3CCC3CCCCC3)CC2=O)cc1 (stereo not given)	?	i
COc1ccc(CNc2nc(NCc3ccc(OC)cc3)n(S(=O)(=O)c3ccccc3)n2)cc1	-3%	i
CC(C)Oc1ccc(C(=O)NCCc2csc(-c3cccc(F)c3)n2)cc1	0%	45µM*
Cc1ccc(-c2cc(C)c(C)cc2C)nc1	6%	i
COc1ccc(Nc2nc(NCCO)c3nccnc3n2)cc1	1%	i
O=C(Cc1n[nH]c(=O)c2ccccc12)Nc1ccc(S(=O)(=O)N2CCCC2)cc1	-19%	40µM*
CC(C)NCC(O)c1cc(O)cc(O)c1 (stereo not given)	2%	i
Cc1ccc(I)c(C(=O)NC(C)(C)C)c1	-6%	i
N.N.N.N.N.N.N.N.N.N.N.N.N.N.O.O.[Ru+4].[Ru+5].[Ru+5]	32µM*	22µM*
Clc1ccccc1N/N=C/C(Br)=C/c1ccccc1	-8%	i
SMILES	UDG counterscr	AID inh
COCCCNC(=O)c1oc2c(c1C)-c1nn(Cc3cccc(Cl)c3)cc1CC2	-14%[57.5 µM]	89µM*
CCSc1nc2sc3c(c2c(=O)n1-c1ccc(C)c(Cl)c1)CCN(C(C)=O)C3	?	i
COC(=O)c1ccc(COc2ccccc2/C=C2\CCc3cc(OC)ccc3C2=O)cc1	-7%	i
CCCCNC(=O)C1CCCN(Cc2nc(-c3ccc(Cl)cc3)oc2C)C1 (stereo not given)	?	i
Cn1nc(-c2ccc(OCC(=O)N3CCOCC3)cc2)c2ccccc2c1=O	3%	i
Cc1ccc(C(=O)c2cn(Cc3ccccc3F)c3cc4c(cc3c2=O)OCCO4)cc1	-12%	?
CCn1cc(C(=O)N2CCN(c3cc(Cl)ccc3C)CC2)c2cc(OC)c(OC)cc2c1=O	-9%	i
Brc1cccc(-c2nc3cc4c(cc3[nH]2)OCCO4)c1	0%	i
Cc1oc(-c2nc(C#N)c(NCCCN(C)C)o2)cc1S(=O)(=O)N1CCCC1	-13%	i
CCCc1cc(=O)oc2cc(OS(=O)(=O)c3c(C)c(C)cc(C)c3C)ccc12	2%	i
COc1ccccc1NC(=O)C1CCN(c2nccnc2Sc2ccc(C)cc2)CC1	?	i
Cc1ccc(Cc2c(C)nc3c(-c4ccccc4)c(C)[nH]n3c2=O)cc1	-5%	i
COc1cc(/C=C/c2nc3ccccc3c(=O)n2-c2ccc(C(=O)O)cc2)ccc1O	-18%	i
CSc1ccccc1NC(=O)CC(C)C	-10%	i
CN(CCOc1ccccc1)Cc1cc(=O)oc2cc(O)ccc12	-4%	i
Cc1nc2c(-c3ccccc3)c(C)[nH]n2c(=O)c1Cc1ccc(C(C)C)cc1	79µM*	i
CC(=O)c1cccc(NC(=S)NNC(=O)c2ccc(-c3ccccc3)cc2)c1	-4%	i
CCCC1Cc2c(sc3nc(SCC(=O)c4ccccc4)nc(N)c23)CO1 (stereo not given)	-9%	i
CCc1ccc(NC(=O)C2CCCN(S(=O)(=O)c3ccc(F)cc3)C2)cc1 (stereo not given)	-1%	i
COc1cc(/C=C(\C#N)C(=O)Nc2nnc(C(F)(F)F)s2)ccc1OCc1ccc(C(F)(F)F)cc1C(F)(F)F	-7%	50µM*
